Data reported in PubChem BioAssay AID1159580 (chemical genetic matrix, 2015).
The whole screen tested about 5,500 compounds, of which about 2,000 (36%) were called active. Not shown: some 18% with an inconclusive outcome. No stated cut-off is given here; in the data, active means normalized growth mostly below about 0.91 (no sharp cut-off); inconclusive means no clear call, values can overlap the other calls; inactive means mostly above about 0.92. This is one part of the list.

Test: chemical genetic growth profiling, strain panel (AID 1159580);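 further: tested at 20 µM; growth read once vehicle control cultures reached saturation at 30 °C; 1 = growth at the plate median or of vehicle wells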
Conditions: growth OD
[1] = S. cerevisiae deletion strains, locus YAL013W, strain DEP1, stronger effect = lower value
[2] = S. cerevisiae deletion strains, locus YBR229C, strain ROT2, stronger effect = lower value
[3] = S. cerevisiae deletion strains, locus YDL101C, strain DUN1, stronger effect = lower value
[4] = S. cerevisiae deletion strains, locus YDR150W, strain NUM1, stronger effect = lower value
[5] = S. cerevisiae deletion strains, locus YEL061C, strain CIN8, stronger effect = lower value
[6] = S. cerevisiae deletion strains, locus YGR078C, strain PAC10, stronger effect = lower value
[7] = S. cerevisiae deletion strains, locus YHR030C, strain SLT2, stronger effect = lower value
[8] = S. cerevisiae deletion strains, locus YHR087W, strain rtc3, stronger effect = lower value
[9] = S. cerevisiae deletion strains, locus YJR043C, strain POL32, stronger effect = lower value
[10] = S. cerevisiae deletion strains, locus YJR075W, strain HOC1, stronger effect = lower value
[11] = S. cerevisiae deletion strains, locus YKL190W, strain CNB1, stronger effect = lower value
[12] = S. cerevisiae deletion strains, locus YLR039C, strain RIC1, stronger effect = lower value
[13] = S. cerevisiae deletion strains, locus YLR058C, strain SHM2 (second series), stronger effect = lower value
[14] = S. cerevisiae deletion strains, locus YLR085C, strain ARP6, stronger effect = lower value
[15] = S. cerevisiae deletion strains, locus YLR262C, strain YPT6, stronger effect = lower value
[16] = S. cerevisiae deletion strains, locus YML094W, strain GIM5, stronger effect = lower value
[17] = S. cerevisiae deletion strains, locus YMR219W, strain ESC1, stronger effect = lower value
[18] = S. cerevisiae deletion strains, locus YMR263W, strain SAP30, stronger effect = lower value
[19] = S. cerevisiae deletion strains, locus YNL153C, strain GIM3, stronger effect = lower value
[20] = S. cerevisiae deletion strains, locus YNL298W, strain CLA4 (second series), stronger effect = lower value
[21] = S. cerevisiae deletion strains, locus YNL322C, strain KRE1, stronger effect = lower value
[22] = S. cerevisiae deletion strains, locus YNR030W, strain Alg12, stronger effect = lower value
[23] = S. cerevisiae deletion strains, locus YPL055C, strain LGE1, stronger effect = lower value
[24] = S. cerevisiae deletion strains, locus YPR135W, strain CTF4, stronger effect = lower value
[25] = S. cerevisiae strains, strain wild type, stronger effect = lower value

Measured: normalized growth

NC(N)=NC(N)=Nc1ccccc1C(F)(F)F
inactive: [1] 0.987 | [2] 0.982 | S. cerevisiae deletion strains, locus YCL061C, strain MRC1, stronger effect = lower value 1.01 | [3] 0.969 | [4] 0.895 | [5] 0.993 | [6] 0.979 | [7] 0.935 | [8] 0.966 | [9] 0.998 | [10] 1.01 | [11] 0.997 | [12] 0.989 | [13] 0.982 | [14] 1.01 | [15] 0.997 | [16] 0.923 | [17] 0.987 | [18] 1.06 | S. cerevisiae deletion strains, locus YNL128W, strain TEP1, stronger effect = lower value 0.984 | [19] 1.02 | [20] 0.938 | [21] 0.993 | [22] 0.983 | [23] 0.962 | [24] 0.922 | [25] 0.986

CCOC(=O)c1sc(S(C)=NC(=O)Nc2ccc(Cl)cc2)c2c1CCC=C2 (stereo unspecified)
active: S. cerevisiae deletion strains, locus YLR113W, strain HOG1, stronger effect = lower value 0.859
inactive: S. cerevisiae deletion strains, locus YAR019C, strain CDC15, stronger effect = lower value 0.985 | S. cerevisiae deletion strains, locus YBL105C, strain PKC1, stronger effect = lower value 0.974 | S. cerevisiae deletion strains, locus YBR135W, strain CKS1, stronger effect = lower value 0.974 | S. cerevisiae deletion strains, locus YBR136W, strain MEC1, stronger effect = lower value 0.974 | S. cerevisiae deletion strains, locus YBR160W, strain CDC28, stronger effect = lower value 0.978 | S. cerevisiae deletion strains, locus YDL017W, strain CDC7, stronger effect = lower value 0.979 | S. cerevisiae deletion strains, locus YDL028C, strain MPS1, stronger effect = lower value 0.971 | [3] 0.97 | S. cerevisiae deletion strains, locus YDL108W, strain KIN28, stronger effect = lower value 0.972 | S. cerevisiae deletion strains, locus YDL132W, strain cdc53, stronger effect = lower value 0.965 | S. cerevisiae deletion strains, locus YDL214C, strain PRR2, stronger effect = lower value 0.922 | S. cerevisiae deletion strains, locus YDR052C, strain DBF4, stronger effect = lower value 0.981 | S. cerevisiae deletion strains, locus YDR054C, strain cdc34, stronger effect = lower value 0.974 | S. cerevisiae deletion strains, locus YDR226W, strain ADK1, stronger effect = lower value 0.963 | S. cerevisiae deletion strains, locus YDR477W, strain SNF1, stronger effect = lower value 0.937 | S. cerevisiae deletion strains, locus YER123W, strain YCK3, stronger effect = lower value 0.923 | S. cerevisiae deletion strains, locus YER133W, strain GLC7, stronger effect = lower value 0.945 | S. cerevisiae deletion strains, locus YFL009W, strain cdc4, stronger effect = lower value 0.973 | S. cerevisiae deletion strains, locus YFL029C, strain CAK1, stronger effect = lower value 0.977 | S. cerevisiae deletion strains, locus YFR003C, strain YPI1, stronger effect = lower value 0.976 | S. cerevisiae deletion strains, locus YFR019W, strain FAB1, stronger effect = lower value 0.94 | S. cerevisiae deletion strains, locus YFR028C, strain CDC14, stronger effect = lower value 0.975 | S. cerevisiae deletion strains, locus YGR040W, strain KSS1, stronger effect = lower value 0.922 | S. cerevisiae deletion strains, locus YGR052W, strain FMP48, stronger effect = lower value 0.954 | S. cerevisiae deletion strains, locus YGR092W, strain DBF2, stronger effect = lower value 0.947 | [7] 1.05 | S. cerevisiae deletion strains, locus YHR079C, strain IRE1, stronger effect = lower value 1.01 | S. cerevisiae deletion strains, locus YHR082C, strain KSP1, stronger effect = lower value 1.02 | S. cerevisiae deletion strains, locus YHR205W, strain SCH9, stronger effect = lower value 0.959 | S. cerevisiae deletion strains, locus YIL147C, strain SLN1, stronger effect = lower value 0.968 | S. cerevisiae deletion strains, locus YJL095W, strain BCK1, stronger effect = lower value 0.963 | S. cerevisiae deletion strains, locus YJL128C, strain PBS2, stronger effect = lower value 0.94 | S. cerevisiae deletion strains, locus YJL157C, strain FAR1, stronger effect = lower value 0.941 | S. cerevisiae deletion strains, locus YJR016C, strain ILV3, stronger effect = lower value 0.976 | S. cerevisiae deletion strains, locus YJR066W, strain TOR1 (second series), stronger effect = lower value 0.923 | S. cerevisiae deletion strains, locus YJR066W, strain TOR1, stronger effect = lower value 1.02 | S. cerevisiae deletion strains, locus YKL048C, strain ELM1, stronger effect = lower value 0.96 | S. cerevisiae deletion strains, locus YKL067W, strain YNK1, stronger effect = lower value 0.938 | S. cerevisiae deletion strains, locus YKL101W, strain HSL1, stronger effect = lower value 0.902 | S. cerevisiae deletion strains, locus YKL193C, strain SDS22, stronger effect = lower value 0.974 | S. cerevisiae deletion strains, locus YKL203C, strain TOR2, stronger effect = lower value 1.02 | S. cerevisiae deletion strains, locus YLR133W, strain CKI1, stronger effect = lower value 0.926 | S. cerevisiae deletion strains, locus YLR403W, strain SFP1, stronger effect = lower value 0.953 | S. cerevisiae deletion strains, locus YML070W, strain DAK1, stronger effect = lower value 0.916 | S. cerevisiae deletion strains, locus YMR001C, strain CDC5, stronger effect = lower value 0.978 | S. cerevisiae deletion strains, locus YMR205C, strain PFK2 (second series), stronger effect = lower value 0.951 | S. cerevisiae deletion strains, locus YMR277W, strain FCP1, stronger effect = lower value 0.974 | S. cerevisiae deletion strains, locus YNL006W, strain LST8, stronger effect = lower value 0.982 | S. cerevisiae deletion strains, locus YNL020C, strain ARK1, stronger effect = lower value 0.93 | S. cerevisiae deletion strains, locus YNL161W, strain CBK1, stronger effect = lower value 0.978 | S. cerevisiae deletion strains, locus YNL183C, strain NPR1, stronger effect = lower value 1 | S. cerevisiae deletion strains, locus YNL207W, strain RIO2, stronger effect = lower value 0.968 | S. cerevisiae deletion strains, locus YNL222W, strain SSU72, stronger effect = lower value 0.975 | S. cerevisiae deletion strains, locus YNL307C, strain MCK1 (second series), stronger effect = lower value 0.951 | S. cerevisiae deletion strains, locus YOL078W, strain AVO1, stronger effect = lower value 0.96 | S. cerevisiae deletion strains, locus YOL136C, strain PFK27, stronger effect = lower value 0.895 | S. cerevisiae deletion strains, locus YOR061W, strain CKA2, stronger effect = lower value 0.945 | S. cerevisiae deletion strains, locus YOR119C, strain RIO1, stronger effect = lower value 0.998 | S. cerevisiae deletion strains, locus YOR231W, strain MKK1, stronger effect = lower value 0.894 | S. cerevisiae deletion strains, locus YOR329C, strain SCD5, stronger effect = lower value 0.976 | S. cerevisiae deletion strains, locus YPL031C, strain PHO85, stronger effect = lower value 0.94 | S. cerevisiae deletion strains, locus YPL153C, strain RAD53, stronger effect = lower value 0.953 | S. cerevisiae deletion strains, locus YPL204W, strain HRR25, stronger effect = lower value 0.9 | S. cerevisiae deletion strains, locus YPL209C, strain IPL1, stronger effect = lower value 0.968 | S. cerevisiae deletion strains, locus YPL256C, strain CLN2, stronger effect = lower value 0.999 | S. cerevisiae deletion strains, locus YPR025C, strain CCL1, stronger effect = lower value 0.981 | S. cerevisiae deletion strains, locus YPR106W, strain ISR1, stronger effect = lower value 0.962 | S. cerevisiae deletion strains, locus YPR111W, strain DBF20, stronger effect = lower value 0.985 | S. cerevisiae deletion strains, strain NNK1, stronger effect = lower value 0.961 | S. cerevisiae deletion strains, strain TSCII, stronger effect = lower value 0.97

CCOC(=O)c1sc2sc(C(=O)c3ccc(Cl)cc3)c(C)c2c1C
inactive: [1] 1 | [2] 1.03 | [3] 1 | S. cerevisiae deletion strains, locus YDL134C, strain PPH21, stronger effect = lower value 1.01 | [4] 0.91 | [5] 1.02 | [6] 1.01 | [7] 1.1 | [8] 1.01 | [9] 0.991 | [10] 1.03 | [11] 1.02 | [12] 1.06 | [13] 1.01 | [14] 1.06 | [15] 1.06 | [16] 1.01 | [17] 1 | [18] 0.937 | S. cerevisiae deletion strains, locus YMR307W, strain GAS1, stronger effect = lower value 1.07 | [19] 1 | [20] 1.05 | [21] 1.01 | [22] 1.03 | [23] 0.904 | S. cerevisiae deletion strains, locus YPL241C, strain CIN2, stronger effect = lower value 1.01 | [24] 1.09 | [25] 1.02
